This is a sample that favours compounds with a hit; in the whole collection about 5.7% have one here.
GLP-1R agonist: GLP-1 receptor (human) agonism | P43220 | HEK293 GLP-1R CRE-luciferase, luminescence, 4-6 h; cells express a hypersensitive GLP-1R form | Potency, µM (highest dose often 45.6 µM), most hits filed as activators | 0.007% of 380,000 active
Target sequence (P43220 whole entry, looked up): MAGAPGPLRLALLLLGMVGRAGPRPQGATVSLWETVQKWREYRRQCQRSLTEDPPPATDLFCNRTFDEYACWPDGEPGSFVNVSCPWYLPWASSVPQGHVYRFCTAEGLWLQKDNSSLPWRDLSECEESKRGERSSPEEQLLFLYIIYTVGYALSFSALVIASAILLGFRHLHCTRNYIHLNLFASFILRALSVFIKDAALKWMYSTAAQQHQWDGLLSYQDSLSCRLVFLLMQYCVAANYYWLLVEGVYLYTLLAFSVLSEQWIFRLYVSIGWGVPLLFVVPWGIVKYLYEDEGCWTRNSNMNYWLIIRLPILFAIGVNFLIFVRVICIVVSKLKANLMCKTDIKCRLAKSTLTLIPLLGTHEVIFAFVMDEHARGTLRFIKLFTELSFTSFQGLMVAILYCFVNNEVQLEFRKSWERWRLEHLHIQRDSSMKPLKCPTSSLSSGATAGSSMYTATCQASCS
GLP1R cytotox: cytotoxic in the GLP-1 receptor inverse agonist counter-screen | AID 624418 | 0.13% of 410,000 active | Potency, µM (series often up to 38.3 µM), usual class: inhibitors | HEK293 cAMP-luciferase reporter cells, luminescence, 24 h;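 further: loss of luciferase light is scored as toxicity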
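Compound-treated cells are incubated 24 hr at 37 deg C under 5% CO2 after a 12 hour attachment period, then luciferase detection reagent is added and luminescence is measured following 12 min at room temperature; lowered signal indicates toxicity.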
GLP1R inv ag: inverse agonists of human GLP-1 receptor; AID 624417; HEK293 GLP-1R CRE-luciferase, luminescence, 24 h; GLP-1R form is constitutively active; 1.6% of 410,000 active; P43220; Potency, µM (doses to about 38.3 µM), hits mostly inhibitors; further: nearly all actives have a fitted effect of over 55% in size
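Stable HEK293 clone (constitutively active GLP-1R + cAMP-response luciferase); 200 cells/uL plated, 12 h pre-culture, compound 24 hr, 37 deg C/5% CO2; detection reagent 12 min RT; luminescence.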
ClpP mod: qHTS Assay for Activators of ClpP. ATP-dependent Clp protease proteolytic subunit (Bacillus subtilis (strain 168)), P80244. 1.9% of 340,000 active. purified B. subtilis ClpP, FRET peptide cleavage, 20 min. Potency, µM (doses to about 57.5 µM); active means well fitted falling curve with a large enough effect; inconclusive means small, poorly fitted or top-dose-only effect; inactive means no such curve, though single readings can be large or run the other way; further: the source files actives as falling curves though it sought activators and does not explain the sign; nearly all actives have a fitted effect of over 65% in size
Target sequence (P80244 whole entry, looked up): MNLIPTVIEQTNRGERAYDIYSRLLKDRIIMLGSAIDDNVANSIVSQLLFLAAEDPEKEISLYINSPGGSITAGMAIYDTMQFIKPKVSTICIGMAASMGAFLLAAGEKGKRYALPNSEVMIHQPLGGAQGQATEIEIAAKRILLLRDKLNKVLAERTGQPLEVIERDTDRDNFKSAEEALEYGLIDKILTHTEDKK
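Buffer: 100 mM Tris/HCl pH8, 100 mM KCl, 0.05% low protease BSA, 2.5% glycerol, 0.01% Tween-20. ClpP 10 microg/mL final; 20 min RT; delta FRET normalized to ADEP and DMSO controls.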
DRD3 antagonist: blocks the human D3 dopamine receptor. max response, negative = inhibition, %. AID 652054. 2.5% of 360,000 active. D3R cells, DiscoveRx beta-arrestin luminescence, antagonist mode; stronger effect = lower value. P35462; in the data active means max response below about -50%; inconclusive means no clear call, values can overlap the other calls
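Cells plated overnight at 1500 cells/well, then exposed to library compounds with dopamine controls for 90 minutes at 37 degrees C. DiscoveRx reagent added for 30–60 minutes at room temperature; luminescence read, quantitative HTS format.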
DRD3 agonist: activates the human D3 dopamine receptor; D3R DiscoveRx beta-arrestin cells, luminescence, 90 min; max activation, %; 0.58% of 410,000 active; in the data active means max activation above about 30%
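Agonist mode: compounds and dopamine controls were applied to plated cells for 90 min at 37 degrees C after an overnight attachment at 1500 cells/well. Luminescent read-out followed 30 - 60 minutes at room temperature with DiscoveRx detection reagent.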
A number is an active result; – = inactive; ? = inconclusive; · = not tested or not shown. Unless noted, the call rests on the fitted dose curve; in most records, active means well fitted curve in the direction sought with a large enough effect; inconclusive means small, poorly fitted or top-dose-only effect, or another doubt; inactive means no such curve, though single readings can be large; an effect the other way counts as inactive or inconclusive.

SMILES | GLP-1R agonist | GLP1R cytotox | GLP1R inv ag | ClpP mod | DRD3 antagonist | DRD3 agonist
CCOc1ccccc1CNCc1c(C(=O)O)n(Cc2ccc(F)cc2)c2cc(C)ccc12 | – | – | – | – | · | –
C=C1CCN([C@H](C(=O)NCc2ccccc2)C(C)C)S(=O)(=O)c2ccccc21 | – | – | – | – | – | –
CCCCNc1sc(S(=O)(=O)CCC)nc1S(=O)(=O)c1ccc(C)cc1 | · | – | ? | – | · | –
CC(C)=CCC[C@H](C)C[C@@H]1Cc2[nH][nH]c(=O)c2[C@H](c2ccc(F)cc2)O1 | – | – | – | – | ? | –
c1ccc(-c2nc(-c3ccccn3)no2)cc1 | – | – | – | – | – | –
CCCNC(=O)c1cc(S(=O)(=O)N2CCC3(CC2)OCCO3)ccc1F | – | – | – | – | – | –
CSc1ccc(CNCCCSc2ncccn2)cc1 | – | – | – | 8.9µM | ? | –
COc1ccccc1C1CCN(Cc2cccc(C(=O)N3CCC(O)CC3)c2)CC1 | – | – | – | – | -110 | –
O=C(Nc1ccc(Cl)c(C(F)(F)F)c1)c1nc2ccccc2nc1N1CCCCC1 | · | – | ? | – | · | –
Cc1ccc(-c2nnc(-c3ccccc3)o2)cc1 | – | – | – | ? | – | –
CN(C)c1nc(NCc2ccccc2)nc(N/N=C/c2ccc(Br)cc2)n1 | – | – | – | – | – | –
C/C(=C\c1ccccc1)CN1CCC(C(=O)N2CCCCC2)CC1 | – | – | – | – | -56.8 | –
c1ccc(N2CCN(Cc3ccsc3)CC2)nc1 | – | ? | – | – | ? | 53.1
Cn1c(C(=O)NCc2ccc(F)cc2)cc2c(=O)n(C)c3ccccc3c21 | – | – | – | – | · | –
Cc1ccc(C)c(N(CC(=O)Nc2ccccc2C(=O)NCc2ccco2)S(=O)(=O)c2ccccc2)c1 | – | – | ? | 35.5µM | – | –
COc1ccc(N2C(=O)CCC(C(=O)N3CCC(C(N)=O)CC3)C2c2ccc(F)cc2)cc1 (stereo unspecified) | – | – | – | – | – | –
O=C(Nc1nc(-c2ccc(S(=O)(=O)N3CCOCC3)cc2)cs1)c1ccccc1 | – | – | – | – | – | –
Cc1ccc(-n2ncc3c(Nc4ccc5c(c4)OCCO5)ncnc32)cc1C | · | – | – | ? | · | 48.1
COc1ccc(CNc2nc3nc(C)cc(C)n3n2)cc1OC | – | – | – | – | -56.0 | –
CCC(C)(C)C1CCc2[nH]nc(C(=O)NN)c2C1 (stereo unspecified) | – | – | ? | – | – | –
CCc1ccc2[nH]c(=O)c(CN(Cc3ccc4c(c3)OCO4)Cc3nnnn3C3CCCC3)cc2c1 | – | – | – | – | – | 35
Cc1ccc(-n2nc3c(=O)n(CCCC(=O)NCc4cccc(Cl)c4)nc(C)c3c2C)cc1 | – | – | 11.2µM | – | – | –
Cc1cccc(N2CCN(C(=O)Cn3cnc4sc(C)c(S(=O)(=O)N5CCN(c6ncccn6)CC5)c4c3=O)CC2C)c1 (stereo unspecified) | – | – | ? | – | · | –
CCCOc1ccc2nc(C)c(CCC)c(SC(=N)N)c2c1 | – | – | – | – | – | –
O=C(CCN1CCN(c2ccc(Cl)cc2)CC1)Nc1nccs1 | – | – | ? | – | -65.8 | –
SMILES | GLP-1R agonist | GLP1R cytotox | GLP1R inv ag | ClpP mod | DRD3 antagonist | DRD3 agonist
COc1ccc(N2CCN(C(=O)CN3C(=O)NC(c4ccc(OC)cc4)(c4ccc(OC)cc4)C3=O)CC2)cc1 | – | – | ? | – | – | –
CC(CNC(=O)CCC(=O)N1CCOc2ccc(Cl)cc21)c1ccccc1 (stereo unspecified) | – | – | ? | – | -50 | –
Cc1nn(C(=O)c2ccccc2F)c(C)c1S(=O)(=O)N1CCOCC1 | – | – | – | – | · | –
Cc1cccc(-n2ccnc2SCC(=O)N2CCCc3ccccc32)c1C | – | – | 11µM | – | – | –
Cc1ccc(NC(=O)c2cc(C)n(-c3ccccc3)c2C)cc1 | – | – | – | – | – | –
CCOC(=O)c1snc2c(=O)[nH]cnc12 | – | – | – | 28.2µM | – | –
Cc1nc(NCc2ccco2)c2c(C)c(C)sc2n1 | – | ? | ? | – | – | –
CN(CC(=O)NCC1CCCO1)S(=O)(=O)c1ccc2ccccc2c1 (stereo unspecified) | – | – | – | – | – | –
Cn1c(=O)n(-c2ccc3c(c2)OCO3)c2nc(-c3ccccc3)nc(C(N)=O)c21 | – | – | – | – | · | –
C=CC[n+]1c(-c2ccc(Cl)cc2Cl)csc1Nc1c(C)n(C)n(-c2ccccc2)c1=O | – | – | ? | · | -81 | –
CCC(Cn1nnc2ccccc2c1=O)NC(=O)Nc1cc(OC)cc(OC)c1 (stereo unspecified) | · | – | – | – | · | –
COc1ccc(-c2oc(NC(=O)CSc3nncn3C)c(C#N)c2-c2ccc(OC)cc2)cc1 | – | – | 1.58µM | – | – | –
CC[C@H](C)[C@H](NC(N)=O)C(=O)Nc1ccc(OC)c(Cl)c1 | – | – | – | – | – | –
COc1ccccc1CN1CN(S(=O)(=O)c2ccccc2)c2nc3ccccc3nc21 | – | – | 2.8µM | – | – | –
COc1ccc2cc3cc(C(=O)NCCc4ccccc4)sc3nc2c1Cl | · | – | – | – | · | –
COc1cc(NC(=O)Cc2ccccc2)cc(OC)c1 | – | – | – | – | – | –
C=CCOC(=O)C1=C(C)NC(C)=C(C(=O)OCC=C)C1/C=C/c1ccccc1 | – | – | 5µM | ? | – | –
Cc1ccc(C(=O)O)c(C(=O)Nc2nc3ccccc3s2)c1 | – | – | – | – | – | 30
CCN(C(=O)CN(C)S(=O)(=O)c1ccc2c(c1)n(C)c(=O)c(=O)n2C)c1cccc(C)c1 | · | – | – | ? | · | –
CC(C)c1ccc(CN(Cc2ccco2)c2cnc(S(C)(=O)=O)nc2C(=O)Nc2ccccc2)cc1 | · | – | 5µM | – | · | –
COc1ccc(-c2nc(S(=O)(=O)c3ccc(C)cc3)c(NCc3ccccc3)o2)cc1 | · | – | ? | – | · | –
CCCCC(=O)OCC(=O)[C@]1(O)Cc2c(O)c3c(c(O)c2[C@@H](O[C@H]2C[C@H](NC(=O)C(F)(F)F)[C@H](O)[C@H](C)O2)C1)C(=O)c1c(OC)cccc1C3=O | · | · | · | · | · | –
Cc1oc(-c2cccc(Cl)c2)nc1Cn1c(SCc2ccc(F)cc2)nc2cccnc21 | · | – | – | – | · | –
Cc1ccc(C(C)C)c(OCCCCCN2CCOCC2)c1 | – | – | ? | · | -51.9 | –
O=C(Nc1ccc2cn[nH]c2c1)c1c(Cl)cccc1Cl | – | – | – | – | – | –
